High-throughput results (PubChem)
Cav32 inh: blocks human Cav3.2 T-type calcium channel; Cav3.2-expressing cells, Fluo-4 calcium fluorescence FDSS; active compounds read low; 100,000 compounds, 4% hits; AID 449739; B-score at 10 µM; O95180;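 active = single-dose well whose peak fluorescence ratio is a statistical outlier from its plate by either plate-standardised score or position-corrected B-score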
Target sequence (O95180 whole entry, looked up): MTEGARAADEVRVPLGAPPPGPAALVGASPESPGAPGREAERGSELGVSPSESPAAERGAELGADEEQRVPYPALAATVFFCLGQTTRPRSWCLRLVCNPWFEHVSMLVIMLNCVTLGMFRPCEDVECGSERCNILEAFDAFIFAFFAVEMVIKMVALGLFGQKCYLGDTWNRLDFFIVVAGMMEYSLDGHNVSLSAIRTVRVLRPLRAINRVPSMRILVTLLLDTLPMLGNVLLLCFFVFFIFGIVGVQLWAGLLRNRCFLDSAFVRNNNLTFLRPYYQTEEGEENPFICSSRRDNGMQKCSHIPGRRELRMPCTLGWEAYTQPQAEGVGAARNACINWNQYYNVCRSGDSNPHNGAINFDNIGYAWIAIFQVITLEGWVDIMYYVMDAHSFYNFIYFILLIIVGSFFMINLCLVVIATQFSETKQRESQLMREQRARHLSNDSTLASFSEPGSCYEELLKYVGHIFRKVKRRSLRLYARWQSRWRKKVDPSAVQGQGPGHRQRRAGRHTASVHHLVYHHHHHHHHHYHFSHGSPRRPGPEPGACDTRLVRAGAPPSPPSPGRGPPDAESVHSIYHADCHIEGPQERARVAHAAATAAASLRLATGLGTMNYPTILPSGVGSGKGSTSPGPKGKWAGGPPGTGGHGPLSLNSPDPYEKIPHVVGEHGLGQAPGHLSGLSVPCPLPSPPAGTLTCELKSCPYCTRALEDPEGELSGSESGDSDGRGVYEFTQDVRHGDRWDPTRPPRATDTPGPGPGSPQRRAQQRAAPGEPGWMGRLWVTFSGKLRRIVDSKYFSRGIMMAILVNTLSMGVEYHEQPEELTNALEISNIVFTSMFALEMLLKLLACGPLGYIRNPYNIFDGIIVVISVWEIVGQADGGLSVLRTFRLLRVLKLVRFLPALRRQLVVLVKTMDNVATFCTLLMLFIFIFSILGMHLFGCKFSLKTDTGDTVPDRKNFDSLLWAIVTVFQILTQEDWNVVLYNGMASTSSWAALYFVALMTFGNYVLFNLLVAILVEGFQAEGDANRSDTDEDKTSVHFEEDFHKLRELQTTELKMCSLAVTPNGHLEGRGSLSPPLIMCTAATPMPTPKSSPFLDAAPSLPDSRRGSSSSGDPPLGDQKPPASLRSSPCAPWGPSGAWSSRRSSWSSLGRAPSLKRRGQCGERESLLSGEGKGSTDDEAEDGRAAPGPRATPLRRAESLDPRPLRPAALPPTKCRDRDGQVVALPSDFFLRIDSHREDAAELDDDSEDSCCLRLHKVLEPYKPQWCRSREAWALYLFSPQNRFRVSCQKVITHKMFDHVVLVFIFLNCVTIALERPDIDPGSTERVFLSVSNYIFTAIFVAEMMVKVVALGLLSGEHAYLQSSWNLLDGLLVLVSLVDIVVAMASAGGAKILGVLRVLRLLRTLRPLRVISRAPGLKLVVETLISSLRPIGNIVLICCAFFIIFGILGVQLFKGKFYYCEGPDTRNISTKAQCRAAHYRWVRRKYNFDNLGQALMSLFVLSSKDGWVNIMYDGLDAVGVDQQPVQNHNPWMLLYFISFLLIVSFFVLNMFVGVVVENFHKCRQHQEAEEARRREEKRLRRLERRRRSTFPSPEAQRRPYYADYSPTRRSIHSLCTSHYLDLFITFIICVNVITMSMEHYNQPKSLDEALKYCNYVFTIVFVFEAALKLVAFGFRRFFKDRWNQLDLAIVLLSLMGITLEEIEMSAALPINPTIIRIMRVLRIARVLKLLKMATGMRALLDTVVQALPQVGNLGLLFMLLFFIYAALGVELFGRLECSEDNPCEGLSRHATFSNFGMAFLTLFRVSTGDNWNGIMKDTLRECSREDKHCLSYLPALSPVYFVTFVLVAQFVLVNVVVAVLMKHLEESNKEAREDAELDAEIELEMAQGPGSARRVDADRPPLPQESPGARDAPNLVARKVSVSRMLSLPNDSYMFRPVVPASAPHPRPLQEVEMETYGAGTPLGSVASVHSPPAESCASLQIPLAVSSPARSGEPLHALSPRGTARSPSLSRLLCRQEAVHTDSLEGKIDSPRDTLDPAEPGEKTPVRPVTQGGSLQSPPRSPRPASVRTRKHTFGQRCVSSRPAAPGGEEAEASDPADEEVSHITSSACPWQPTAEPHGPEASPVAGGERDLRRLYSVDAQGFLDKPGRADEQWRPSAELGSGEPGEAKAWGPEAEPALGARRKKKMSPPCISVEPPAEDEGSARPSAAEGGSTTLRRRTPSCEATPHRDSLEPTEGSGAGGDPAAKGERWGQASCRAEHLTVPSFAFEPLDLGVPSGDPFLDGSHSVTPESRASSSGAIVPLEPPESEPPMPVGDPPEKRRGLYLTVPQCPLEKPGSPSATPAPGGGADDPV
PostGolgi yeast: growth inhibition of a yeast mutant, post-Golgi transport screen | post-Golgi transport phenotypic cell assay | inhibition, % at 10 µM | 98,000 compounds, 0.9% hits;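 also: yeast cells grown in 1536-well plates; yeast grown about 18 h at 30C before absorbance read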
PostGolgi ctrl: growth of the yeast control strain, post-Golgi counter-screen; inhibition, % at 10 µM; AID 738; 98,000 compounds, 5% hits; efflux-deficient yeast background strain, growth absorbance A615, 16 h
Pyk2 oligo antag: antagonists of human Pyk2 oligomerization; Q14289; Q293 cells, Pyk2 FERM NanoBiT luminescence; active compounds read low; z-score (the deposit names both 25 µM and 10 µM); 99,000 compounds, 0.83% hits;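 active = Z-score of -3 or lower, scaled per plate to the spread of control and sample wells; inactive = z-score above -3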;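 also: negative z-score means lost luminescence so less FERM oligomerization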
Hits are given with their value; – = inactive; · = no result given. Most compounds without a hit are left out; they make up all but 8% or so of the library. Rule as the data show it, unless noted: active = inhibition above about 30%; inactive = the rest.

SMILES | Cav32 inh | PostGolgi yeast | PostGolgi ctrl | Pyk2 oligo antag
CCOC(=O)C1CCCN(c2ncnc3c2oc2ccccc23)C1 (stereo not given) | – | – | 33 | –
O=C1CC(C(=O)N(c2cccc(F)c2)C(C(=O)NC2CCCC2)c2ccccn2)CS1 (stereo not given) | – | – | 37 | –
Cc1ccc(C(=O)OCn2ncc(Cl)c(Cl)c2=O)cc1 | – | 93 | 49 | –
CCn1c(SCC(=O)N2CCCc3ccccc32)nc2ccccc2c1=O | -6.9 | – | 40 | –
COCCn1c(SCC(=O)Nc2ncc(C)s2)nc2sc3c(c2c1=O)CCC3 | – | – | – | ·
C/C(=N/NC(=O)c1ccco1)c1cccc(NC(=O)c2ccc(C)s2)c1 | · | · | · | –
COc1ccc(OC)c(NC(=O)C(=O)/C=C(\O)c2cc(OC)ccc2OC)c1 | -5.2 | – | 30 | –
CCOC(=O)N1CCC(Nc2c(N3CCN(c4cc(Cl)ccc4C)CC3)c(=O)c2=O)CC1 | -4.14 | – | – | ·
C=CCOc1nc(-c2ccncc2)nc2ccccc12 | – | – | 48 | –
Cc1cccc(NC(=O)CSc2nnc(-c3ccc(S(=O)(=O)N4CCOCC4)cc3)n2C)c1 | – | – | – | –
O=c1c2ccccc2c(-c2ccccc2)nn1-c1ccc(Cl)c(Cl)c1 | – | – | – | –
CC(=O)C1=C(C)NC(SCC(=O)c2ccccc2)=C(C#N)C1c1ccco1 (stereo not given) | – | – | – | ·
Cc1[nH]nc2c1/C(=N\O)CC(C)(C)C2 | – | – | 39 | –
CCN(CC)C(=O)C(=O)N/N=C/c1cccc(Br)c1 | – | – | – | –
O=S(=O)(c1ccc(Cl)c(Cl)c1)c1snnc1-c1ccccc1 | – | – | 52 | –
CSCSC1=C(C#N)C(c2ccc(Cl)cc2)C(C(C)=O)=C(C)N1 (stereo not given) | -5.5 | – | – | ·
Cc1nn(C)c(C)c1S(=O)(=O)N(CC(=O)N1CCc2ccccc2C1)c1ccc(C(C)C)cc1 | -4.8 | – | – | ·
COc1ccccc1-n1c(CNC(=O)c2ccco2)nnc1SCC(=O)Nc1ccc(F)cc1 | – | – | – | –
O=[N+]([O-])c1cccc(-c2nc(NCc3ccccc3)c3ccccc3n2)c1 | · | · | · | –
COCCn1nnnc1C(c1ccc(C(F)(F)F)cc1)N1CCOCC1 (stereo not given) | – | – | – | –
CC[C@@H]1[C@H]2CCCC(=O)N3CC[C@@H](C[C@H]1O)[C@@H]23 | – | · | · | ·
C#Cc1ccc([C@@H]2C=C(C(=O)O)O[C@H](OCC)[C@H]2CCCO)cc1 | – | · | · | ·
CCCOC(=O)NC(CC)COC(=O)Nc1cc(C)ccc1C (stereo not given) | – | – | 33 | –
CCc1ccc(OCC(O)CN2CCN(c3ccccc3)CC2)cc1 (stereo not given) | – | – | 33 | –
OCCNc1nc(-c2cccnc2)nc2ccccc12 | – | – | – | –
SMILES | Cav32 inh | PostGolgi yeast | PostGolgi ctrl | Pyk2 oligo antag
CC(c1ccco1)N(C(=O)C12CC3CC(CC(C)(C3)C1)C2)c1ccccn1 (stereo not given) | – | – | – | –
CC(C)c1[nH]nc2c1C(Cc1ccccc1)C(C#N)=C(N)O2 (stereo not given) | -8.63 | – | – | –
CN(C)c1ccc(C2C=C(c3ccc(Cl)cc3OC(F)F)Nc3ncnn32)cc1 (stereo not given) | -5.9 | – | 31 | –
O=C(Nc1ccc(Cl)cc1)N1CCN(c2ccccc2)CC1 | – | · | · | –
Cc1c(C(=O)NCc2cccnc2)oc2ccc(S(=O)(=O)N3CCCCC3)cc12 | – | – | – | –
Cc1ccc(C(=O)N2CCN(Cc3ccc4c(c3)OCO4)CC2)o1 | – | – | – | –
CC(Sc1nnc(-c2cccs2)n1Cc1ccccc1)C(=O)NCc1ccc2c(c1)OCO2 (stereo not given) | -4.4 | – | – | –
C=CCOC(=O)C(C#N)c1nc2ccccc2nc1N1CCN(Cc2ccccc2)CC1 (stereo not given) | – | – | – | –
Cc1nc2ccccc2c(=O)n1NC(=O)Cc1ccc(Br)cc1 | – | – | – | –
COc1ccc(Cc2nnc(SCc3c(C)noc3C)n2C2CCCCC2)cc1OC | – | – | – | –
O=c1c(O)c(-c2cccs2)oc2ccc(Cl)cc12 | -4.76 | – | – | –
Cc1ccc2[nH]c3c(N4CCN(Cc5ccccc5)CC4)ncnc3c2c1 | – | – | – | –
O=C(/C=N/O)NCc1ccncc1 | -7.99 | – | – | –
CC(C)(C)C(=O)COC(=O)CNC(=O)c1ccc(Oc2ccccc2)cc1 | -3.7 | – | – | –
COc1ccc(C(=O)NCc2ccc(C)cc2)cc1S(=O)(=O)N1CCCc2ccccc21 | – | – | – | –
Cc1ccc(C)c(OCC(=O)NCCN(C)C)c1 | – | – | – | –
CN(C)C(=O)N1CCC(C(=O)NCc2ccccc2)CC1 | – | – | 38 | –
CC1(C)Oc2ccc(C(=O)N3CCOCC3)cc2N(CC(=O)N2CCOCC2)C1=O | – | – | – | –
COc1cccc(CNC(=O)Cc2c(C(=O)O)[nH]c3ccccc23)c1 | – | – | – | –
Cn1cc(CC(=O)N2CCN(c3ccc(Cl)cc3)CC2)c2ccccc21 | -4.5 | – | – | –
CCCOc1ccc(N2C(=O)C3ON(c4ccccc4)C(CCC)C3C2=O)cc1 (stereo not given) | – | – | – | –
Cc1nn(-c2nc3ccccc3n2Cc2ccccc2)c2c1C(=O)CC(C)(C)C2 | -5 | – | – | -4
O=C(NCc1ccco1)c1ccccc1Nc1ccc(F)cc1 | -6 | – | 31.7 | –
O=c1c2ccccc2n(Cc2cccc(F)c2)c(=O)n1C1CCCC1 | · | – | 40 | –
Cc1ccc(C)n1-n1c(C)nc2scc(-c3cccs3)c2c1=O | -3.9 | – | – | –
SMILES | Cav32 inh | PostGolgi yeast | PostGolgi ctrl | Pyk2 oligo antag
Cc1ccc2nc(-c3ccncc3)cc(-c3ccccc3)c2c1 | – | – | 41.7 | –
COc1ccc(CCNC(=O)CSc2cn(Cc3ccccc3)c3ccccc23)cc1OC | – | · | · | ·
N#C/C(=C\c1ccc(N2CCOCC2)o1)c1nc2ccccc2[nH]1 | -5.84 | – | – | –
O=C1CC(c2ccc(Cl)c(Cl)c2)CC(O)=C1C=NCCN1CCNCC1 (stereo not given) | – | – | 37 | ·
Fc1ccc(NCc2nnc(SCc3nnc(-c4ccccc4)o3)n2Cc2ccccc2)cc1 | -8.3 | 46 | – | –
c1ccc(-c2nc(NC3CC3)nc(-n3ccnc3)n2)cc1 | – | – | – | –
O=C(NCc1ccco1)c1ccccc1NS(=O)(=O)c1ccc(Br)s1 | -6.14 | – | – | –
COc1ccc(C(=O)OC(C(=O)c2ccc(C)cc2)c2ccccc2)cc1 (stereo not given) | – | – | – | –
CC(C)n1c(Nc2ccccc2)nc2ccccc21 | – | – | – | –
CCOc1cc(/C=N/O)cc(Cl)c1OC | – | – | – | –
Cc1cc(NC(=O)c2ccco2)ccc1-n1cnnn1 | – | – | – | –
CCOC(=O)N1CCN(C(=O)CN(C2CCCCC2)S(=O)(=O)c2ccc(C)cc2)CC1 | – | – | – | –
CC(=O)N1CCC(=NNS(=O)(=O)c2ccc(C)c([N+](=O)[O-])c2)CC1 | – | – | – | –
Cc1cc(C)c2cc(CN(CCO)Cc3nnnn3Cc3ccc(F)cc3)c(=O)[nH]c2c1 | – | – | – | –
CCCCCc1ccc(CC(=O)Nn2c(C)nc3ccccc3c2=O)cc1 | – | – | 41 | –
O=C(NCc1cc(C(F)(F)F)cc(C(F)(F)F)c1)C12CN(Cc3ccccc3)CC1C(c1cccc([N+](=O)[O-])c1)=NO2 (stereo not given) | – | – | – | ·
COc1ccc(C(NC(=O)/C=C\c2ccco2)c2ccc(OC)c(OC)c2)cc1 (stereo not given) | – | – | – | –
C[C@H](NC(=O)c1nc[nH]c1C(=O)N[C@@H](CCCCNC(=O)OC(C)(C)C)C(=O)OC(C)(C)C)c1ccccc1 | – | · | · | ·
